This passage reports PBM binding z-score results from the supplement of paper PMC6555819.

In this assay the test system is PPARg:RXRa (NR concentration 180 nM, RXRa partner concentration 90 nM). The assay is described as follows: PBM binding z-score (relative to random genomic background probes); higher = stronger binding; sequences stand for … in GC…GCGATTGACAGCGTAGAATGAAGG
In outline: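 For binding z-scores, the reference was random background probes on custom Agilent 4×180K protein-binding microarrays. These arrays were incubated 1 h with ligand-free nuclear receptor dimers in PBS pH 7.4, 2% milk, 0.02% Triton X-100, 1 mM DTT, 0.2 mg/mL BSA and 0.4 mg/ml salmon testes DNA. Fluorescence was scanned after antibody detection of each partner (one per run) and regression-normalized.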
The sequence TCTCGGAGGACACGAAGCTCAGAGCTTTCCAGAG showed a PBM binding z-score of -0.122. With GCTGCTAGGTCAACTGATGGTCCGCTAAAGCTCG the figure was 2.32. The sequence CCTAGTTGGTCAAGGTCACACTCGCTATAGGTAC had a PBM binding z-score of 2.85.

Sequence CTACCAAGGTGAACAAGGTCGCTGATTACTATTC registered a PBM binding z-score of 1.17. The value for ACATACAGGTGATGAAGGTAACTCAGGCTATCAT was 1.06; that for TAGCCTAGGTCATGGACCAGTATACCACGCGAAC was 3.5. With TAGCCTAGGTAATGCGGGCCAGTATAGTGTCGGC the figure was 0.000474; with CCTTTCGGGTCACGAGGTTATAGCACGACGAGCG, 7.34. The value for GATACAGGGTCAGCTAGAAGCCAGAGTATGGAAA was 3.76; that for ATTTCTAGGTAACAAGTTCAGTGAAAGAGAGGAC was 3.06.

For the sequence ACTCGGAGGACAAAGGTCTGAGCTACGCCAGTGA, the PBM binding z-score was 1.95. The value for CCTAGCAGGCCAGGGTCAGTCAAGCATTTCGCTT was -0.277; that for CCTACTGGGCCCTTCAGAGGTCATTGATCATATG was 0.503; that for CCTTACGGGTCACGAGGTTATACCACGACGAGCG was 6.94. The value for CAAACTAGGTCAAGAGGTCAAAGTACGCTTCCCG was 10. On to CGAACGAGGGCAAGAGTTGATAGCAAATGCCGAT, for which the PBM binding z-score came out at 2.3. The value for ATCGAAAGGTCGATGTGAGTATAGAGAAAGGGAA was 1.66. For the sequence CCTTACGGGTCACCCCAGGTTATAGCATCGGAGT, the PBM binding z-score turned out to be 4.23. ATCTCTAGGTAAAGTTCAGTGACAGATCGATAGA registered a PBM binding z-score of 3.41.

In the case of AGAACGAGTGCACGCTGAGTTGATAGCAGAGTAG, the PBM binding z-score was 0.542. The sequence CCTCGGAGGACAACAGGAGGGCAGAGCTGCCAGA displayed a PBM binding z-score of -0.101. Consider ATATTTAGGTTAGCTGGGGTCATTCAGACTAGGC, for which the PBM binding z-score is 4.2. With CCGACTGGGGCATAAGGTCACCATAAGCCAGCCC the figure was 4.56; with GCGACTGGGGCAAAGCAGGTTACCATCAGGTTGG, 0.987. The value for CCGACTGGGGCCAAGGTTACCATACTCAGTACGA was 3.85. With TCATATAAGTAATACAGGTGAAAGTCGGCATCTA the figure was 1.29; with CGAACTAGGTCATTCAGGACAGTGAATACATTGA, 7.24. Sequence CAAACTAGGTCCCGAAAGGTCAAAGTCGAATGAC yielded a PBM binding z-score of 4.62. In turn, TGAATGAGGTTAAAGATTAGGGAACGTGGCGTCG returned a PBM binding z-score of 3.78.

In the case of AGTCAAAGTTCATCTAGGTAATGTAAGATATGCT, the PBM binding z-score came to 6.59.

Turning to ACTAGGAGGCCAAGTTTGGGTCACTCAAACAAAG, the PBM binding z-score was 0.296.

Take CCGACTGGGCCATAAGGTTACCATAAGCCAGCCC: the PBM binding z-score amounted to 1.57.

Turning to GCGACTGGGGCATCAGCAGGTTACTATAACTTAA, the PBM binding z-score is 0.884. The value for CGAACTAGGTCAAGGACGGTGAATCTCCGCACGC was 6.87. The sequence ATCGAAAGGTCGGAGGTGAGTATACCCACCCGAA came in with a PBM binding z-score of 2.78. On to CCAGACAGGTGAAAGGTAAATCAGTCTGGTACGC, for which the PBM binding z-score is 5.01.

Consider AGAATGAGTTTACCAAAGATCAGGGAAACGCTTG, for which the PBM binding z-score is 0.658. Sequence GCTATTAGTTGAAAGGGCTACCGAATGATTCTCG displayed a PBM binding z-score of 0.531. As to TCTAGCAGGCCAGAGGGTAACTCAAGAGGTACGG, the PBM binding z-score turned out to be 2.11. For CCTAGTTGGTCAGAAGGTCACACACCGGATATGA, the PBM binding z-score stood at 2.81.
